Test results taken from PubChem BioAssay.
Inconclusive results are not listed. Activity calls are given as the source filed them.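 The calls were made as follows, unless noted: active = inhibition above 50%, about 3 SD of the validation set; inactive = the rest.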

Experiments:
[1] = yeast TOR pathway RPL19A-GFP modulators, primary screen, cell-based, S. cerevisiae, multiplex flow cytometry (AID 1862; in the data active = percent of DMSO control GFP below about 86%;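 also: lower values mimic rapamycin by blocking the RPL19A rise seen in DMSO cells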); conditions: S. cerevisiae RPL19A-GFP strain, flow cytometry fluorescence, 3 h; at 10 µM; stronger effect = lower value
[2] = modulators of MEP2-GFP levels in yeast, primary screen, S. cerevisiae, multiplex flow cytometry (AID 1867;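 active = GFP response, as percent of the DMSO control, above the screen-wide mean plus 3 SD, about 139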;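 also: median GFP channel fluorescence of barcode-gated MEP2-GFP cells measured by flow cytometry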); conditions: S. cerevisiae MEP2-GFP strain, 3 h, at 10 µM, stronger effect = higher value, 100% means same as DMSO wells
[3] = modulators of CIT2-GFP expression in yeast, primary screen, S. cerevisiae, GFP fusion, multiplex flow cytometry (AID 1870;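 active = percent response above a set limit, the screen-wide mean plus 3 SD, cut at about 130% in these data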;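 also: barcoded CIT2-GFP strain pooled with four other GFP strains with rapamycin as positive control; median GFP fluorescence per well over plate mean of DMSO wells so 100% = DMSO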); conditions: 3 h, at 10 µM, stronger effect = higher value
[4] = modulators of LAP4-GFP expression in yeast, primary screen, S. cerevisiae, multiplex flow cytometry (AID 1873;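 active = GFP signal, as percent of the solvent control, above the screen mean plus 3 SD, about 149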); conditions: 3 h, at 10 µM, stronger effect = higher value
[5] = modulators of AGP1-GFP expression in yeast TOR pathway, primary screen, cell-based, multiplex flow cytometry, S. cerevisiae (AID 1887;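 active = GFP signal above the screen-wide mean plus 3 SD, that is over about 124.5% of the solvent control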;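 also: AGP1-GFP fusion strain of S. cerevisiae within a five-strain barcoded multiplex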); conditions: 3 h, at 10 µM, stronger effect = higher value
[6] = inhibitors of CD8+ T cell-vesicle binding, pilot screen, LFA-1/ICAM-1 modulator project, MLPCN validation set, flow cytometry (AID 2523;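 active = response below a set limit, under 55% cells CD8-positive and vesicle-bound, and CD8 cells' 90th-percentile brightness under 279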;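 as to vesicle binding response: mean PE anti-B7-1 fluorescence of CD8+ cells relative to row control; 100% = QL9-loaded vesicles with DMSO vehicle in the same plate row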); conditions: 2C mouse CD8+ T cells, at 7 µM, stronger effect = lower value; double positive events: measured here: CD8+/vesicle+ event percentage
[7] = target: Integrin beta-1 (Homo sapiens) + Integrin alpha-4 (Homo sapiens) (UniProt P13612+P05556); assay: inhibition of HUTS-21 binding to VLA-4, pilot screen, VLA-4 allosteric modulator project, U937 cells, HUTS-21 mAb, flow cytometry, validation set (AID 2674); conditions: HUTS-21 LIBS mAb binding, at 6.7 µM, stronger effect = higher value, binding induced by LDV ligand;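 also: antibody binding induced by the VLA-4 ligand LDV present at three times its Kd; 0% = LDV ligand with antibody and no compound and 100% = antibody without LDV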
Integrin beta-1 (Homo sapiens) + Integrin alpha-4 (Homo sapiens), sequence (P05556 whole entry, looked up): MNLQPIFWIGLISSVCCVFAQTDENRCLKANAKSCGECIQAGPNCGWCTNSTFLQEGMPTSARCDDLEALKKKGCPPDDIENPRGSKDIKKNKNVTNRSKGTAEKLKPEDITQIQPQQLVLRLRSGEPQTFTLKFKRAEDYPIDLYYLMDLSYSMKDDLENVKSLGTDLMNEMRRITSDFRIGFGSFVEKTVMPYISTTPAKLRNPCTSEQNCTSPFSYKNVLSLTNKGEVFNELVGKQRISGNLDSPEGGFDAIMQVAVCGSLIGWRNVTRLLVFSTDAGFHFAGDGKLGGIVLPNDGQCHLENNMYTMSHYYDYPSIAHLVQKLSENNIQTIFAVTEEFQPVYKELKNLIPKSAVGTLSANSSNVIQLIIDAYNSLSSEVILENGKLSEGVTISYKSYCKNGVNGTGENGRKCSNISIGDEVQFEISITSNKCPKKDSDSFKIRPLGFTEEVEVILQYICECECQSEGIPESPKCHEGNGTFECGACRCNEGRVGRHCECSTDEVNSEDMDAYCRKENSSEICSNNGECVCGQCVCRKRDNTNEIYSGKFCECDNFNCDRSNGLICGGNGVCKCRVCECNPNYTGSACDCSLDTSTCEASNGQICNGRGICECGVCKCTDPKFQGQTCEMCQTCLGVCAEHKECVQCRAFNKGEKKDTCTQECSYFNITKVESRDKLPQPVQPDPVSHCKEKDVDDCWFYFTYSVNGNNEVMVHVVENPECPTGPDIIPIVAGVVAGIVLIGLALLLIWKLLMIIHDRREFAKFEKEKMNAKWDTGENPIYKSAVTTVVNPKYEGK
Integrin beta-1 (Homo sapiens) + Integrin alpha-4 (Homo sapiens), sequence (P13612 whole entry, looked up): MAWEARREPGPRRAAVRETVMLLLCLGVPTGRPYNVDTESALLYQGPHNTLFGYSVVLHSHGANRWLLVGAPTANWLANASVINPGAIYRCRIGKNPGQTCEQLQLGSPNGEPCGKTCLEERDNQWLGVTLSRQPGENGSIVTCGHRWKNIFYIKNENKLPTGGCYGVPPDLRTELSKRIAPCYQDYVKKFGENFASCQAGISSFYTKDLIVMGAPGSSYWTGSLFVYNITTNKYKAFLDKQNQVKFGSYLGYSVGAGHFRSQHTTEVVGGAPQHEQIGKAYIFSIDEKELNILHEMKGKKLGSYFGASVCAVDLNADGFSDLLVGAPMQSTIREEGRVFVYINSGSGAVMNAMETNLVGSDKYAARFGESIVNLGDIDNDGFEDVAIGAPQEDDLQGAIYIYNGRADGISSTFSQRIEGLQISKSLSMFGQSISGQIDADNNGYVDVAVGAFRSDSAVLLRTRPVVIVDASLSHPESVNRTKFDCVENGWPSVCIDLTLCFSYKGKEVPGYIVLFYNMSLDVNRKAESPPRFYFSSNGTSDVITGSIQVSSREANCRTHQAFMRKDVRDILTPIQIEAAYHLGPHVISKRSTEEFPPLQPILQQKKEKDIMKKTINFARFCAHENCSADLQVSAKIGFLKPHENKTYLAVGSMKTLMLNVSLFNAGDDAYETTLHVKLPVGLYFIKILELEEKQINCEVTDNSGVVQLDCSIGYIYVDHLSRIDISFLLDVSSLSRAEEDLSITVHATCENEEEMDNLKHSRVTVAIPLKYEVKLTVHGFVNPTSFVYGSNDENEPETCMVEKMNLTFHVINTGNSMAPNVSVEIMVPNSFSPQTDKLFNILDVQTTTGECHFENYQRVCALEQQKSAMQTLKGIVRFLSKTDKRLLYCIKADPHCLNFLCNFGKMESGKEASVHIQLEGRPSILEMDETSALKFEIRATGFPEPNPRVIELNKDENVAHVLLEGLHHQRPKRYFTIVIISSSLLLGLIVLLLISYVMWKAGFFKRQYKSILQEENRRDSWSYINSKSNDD

[8] = superoxide lowering in aged yeast cells, pilot screen, validation compound set (AID 2706;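 active = superoxide response below 65% of plate, a cut near 3 SD across the whole screen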;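 also: yeast exposed to compound for one week at 30 degrees C before staining; 100% = mean of all compound wells on the same plate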); conditions: S. cerevisiae aging, superoxide DHE fluorescence; at 10 µM; stronger effect = lower value
[9] = target: Beta-adrenergic receptor kinase 1 (Homo sapiens) (UniProt P25098); assay: GRK2 binders displacing RNA aptamer, biochemical, validation, human GRK2, bead flow cytometry (AID 488806;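 active = aptamer binding inhibition above 30%, about 3 SD of noise from non-fluorescent compounds; inactive = inhibition at or below 30%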); conditions: bead-bound GRK2, FAM-aptamer displacement, at 10 µM, stronger effect = higher value
Beta-adrenergic receptor kinase 1 (Homo sapiens), sequence (P25098 whole entry, looked up): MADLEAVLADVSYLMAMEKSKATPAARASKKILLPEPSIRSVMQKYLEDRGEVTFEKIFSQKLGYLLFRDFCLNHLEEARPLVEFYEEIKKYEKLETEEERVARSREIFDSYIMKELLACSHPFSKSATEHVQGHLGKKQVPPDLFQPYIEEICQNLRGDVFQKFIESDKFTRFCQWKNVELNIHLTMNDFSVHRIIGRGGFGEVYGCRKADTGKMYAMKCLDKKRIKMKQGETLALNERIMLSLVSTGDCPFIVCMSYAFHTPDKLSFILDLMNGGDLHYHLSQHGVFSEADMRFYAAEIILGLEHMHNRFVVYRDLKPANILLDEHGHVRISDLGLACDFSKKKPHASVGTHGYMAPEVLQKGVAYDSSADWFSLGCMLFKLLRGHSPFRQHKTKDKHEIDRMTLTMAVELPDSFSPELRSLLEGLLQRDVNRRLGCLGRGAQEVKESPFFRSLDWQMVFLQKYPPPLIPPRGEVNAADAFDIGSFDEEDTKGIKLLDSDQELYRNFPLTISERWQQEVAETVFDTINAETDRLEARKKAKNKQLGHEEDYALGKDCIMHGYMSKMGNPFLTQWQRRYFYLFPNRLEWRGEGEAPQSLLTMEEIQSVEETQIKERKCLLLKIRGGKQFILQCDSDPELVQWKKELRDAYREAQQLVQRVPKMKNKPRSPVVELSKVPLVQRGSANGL

[10] = target: Beta-2 adrenergic receptor (Homo sapiens) (UniProt P07550); assay: beta2AR agonists driving receptor internalization, pilot screen, cell-based, FAP fluorogen, flow cytometry, validation set (AID 504459;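 active = percent response above 42, roughly 3 SD of non-fluorescent test compounds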;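 also: agonist-driven loss of surface beta2AR via internalization measured by FAP dye flow cytometry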); conditions: Am2.2-beta2AR cells, FAP surface receptor flow cytometry; at 10 µM; stronger effect = higher value
Beta-2 adrenergic receptor (Homo sapiens), sequence (P07550 whole entry, looked up): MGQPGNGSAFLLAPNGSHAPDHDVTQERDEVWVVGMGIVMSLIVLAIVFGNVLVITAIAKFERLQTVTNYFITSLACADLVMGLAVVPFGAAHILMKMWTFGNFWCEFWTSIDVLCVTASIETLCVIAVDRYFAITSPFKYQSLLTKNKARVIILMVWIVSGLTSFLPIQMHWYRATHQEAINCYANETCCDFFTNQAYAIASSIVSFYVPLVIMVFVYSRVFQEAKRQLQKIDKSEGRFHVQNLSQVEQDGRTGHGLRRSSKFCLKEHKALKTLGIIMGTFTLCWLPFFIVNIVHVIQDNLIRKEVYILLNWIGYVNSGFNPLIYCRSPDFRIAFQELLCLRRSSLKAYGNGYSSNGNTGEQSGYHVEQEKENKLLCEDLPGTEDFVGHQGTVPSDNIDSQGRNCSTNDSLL

[11] = target: AP-2 complex subunit beta (Homo sapiens) (UniProt P63010); assay: inhibitors of arrestin peptide binding to AP2, pilot screen, biochemical, validation set, GST-AP2 beads, flow cytometry (AID 504541;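 active = inhibition above 54%, about 3 SD of non-fluorescent compounds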;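 also: AP2 carries R879A mutation and is captured from E. coli lysate; bead-bound FITC arrestin peptide fluorescence measuring arrestin peptide binding to AP2; 0% = DMSO wells and 100% = excess unlabeled arrestin peptide control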); conditions: FITC arrestin peptide, at 10 µM, stronger effect = higher value, AP2 beta2 appendage fragment, R879A mutant
AP-2 complex subunit beta (Homo sapiens), sequence (P63010 whole entry, looked up, the tested form may be a part, one chain of several): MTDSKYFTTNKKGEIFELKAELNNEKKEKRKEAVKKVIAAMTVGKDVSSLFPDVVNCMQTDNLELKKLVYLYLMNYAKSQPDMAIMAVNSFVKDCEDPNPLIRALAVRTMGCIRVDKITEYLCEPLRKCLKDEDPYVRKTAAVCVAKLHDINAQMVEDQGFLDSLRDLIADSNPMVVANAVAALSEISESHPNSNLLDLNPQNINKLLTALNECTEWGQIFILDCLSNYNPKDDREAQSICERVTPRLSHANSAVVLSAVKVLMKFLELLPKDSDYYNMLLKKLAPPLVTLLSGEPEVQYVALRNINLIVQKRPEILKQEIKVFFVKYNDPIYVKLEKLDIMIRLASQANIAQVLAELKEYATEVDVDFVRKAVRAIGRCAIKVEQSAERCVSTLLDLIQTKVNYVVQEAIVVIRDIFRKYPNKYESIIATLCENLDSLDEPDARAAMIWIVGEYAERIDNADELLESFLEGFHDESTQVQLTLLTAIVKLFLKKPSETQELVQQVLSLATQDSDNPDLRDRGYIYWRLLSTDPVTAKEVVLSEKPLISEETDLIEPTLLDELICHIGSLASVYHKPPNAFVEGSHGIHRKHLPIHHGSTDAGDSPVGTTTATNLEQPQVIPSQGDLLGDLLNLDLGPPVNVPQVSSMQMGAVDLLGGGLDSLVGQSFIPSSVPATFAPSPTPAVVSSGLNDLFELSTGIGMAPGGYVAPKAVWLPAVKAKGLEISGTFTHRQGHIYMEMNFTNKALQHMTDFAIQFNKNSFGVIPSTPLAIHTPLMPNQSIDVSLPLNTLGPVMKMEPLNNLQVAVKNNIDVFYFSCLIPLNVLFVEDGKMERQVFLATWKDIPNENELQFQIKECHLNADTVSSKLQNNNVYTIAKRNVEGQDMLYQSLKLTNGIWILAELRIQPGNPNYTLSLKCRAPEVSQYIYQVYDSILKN

[12] = yeast V-ATPase proton transport modulators, S. cerevisiae, pHLuorin, HTS validation (AID 504600; in the data active = response above about 15%;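 also: plate controls were DMSO for no effect and reference compound for full effect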); conditions: S. cerevisiae pHLuorin cytosolic pH, at 10 µM, stronger effect = higher value
[13] = test system: anti-desmoglein-3 scFv antibody binding to human DSG3; assay: inhibitors of anti-DSG3 scFv binding to DSG3, pilot screen, biochemical, validation compound set, bead-based, flow cytometry (AID 588368;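 active = binding below the plate cutoff, the plate median minus 3 SD, with a reading above zero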;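 also: signal is the median channel fluorescence of bead-bound GFP antibody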); conditions: Protein G beads, DSG3-Fc, scFv-GFP binding, at 10 µM, stronger effect = lower value
[14] = inhibitors of fungal efflux pumps CDR1, CDR2, MDR1, pilot screen, validation compound set, multiplex, phenotypic (AID 588506;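 active = efflux inhibition above 0.42, the validation set average plus 4 SD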;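 also: Nile Red retained in cells so higher fluorescence means more efflux inhibition; 0 = negative control wells and 1 = enniatin B 25 µM full block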); conditions: S. cerevisiae pump-expressing triplex, Nile Red efflux flow cytometry; at 10 µM; stronger effect = higher value; the pumps come from Candida albicans
[15] = target: ATP-binding cassette sub-family B member 6 (Homo sapiens) (UniProt Q9NP58); assay: ABCB6 transporter inhibitors, pilot screen, K562-ABCB6 cells, flow cytometry, validation set (AID 588550;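 active = inhibition above the screen-wide mean plus 3 SD, about 51%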;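 also: 0% = DMSO wells and 100% = benzethonium chloride 70 µM positive control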); conditions: K562-ABCB6 porphyrin accumulation, 1 h, at 10 µM, stronger effect = higher value
ATP-binding cassette sub-family B member 6 (Homo sapiens), sequence (Q9NP58 whole entry, looked up): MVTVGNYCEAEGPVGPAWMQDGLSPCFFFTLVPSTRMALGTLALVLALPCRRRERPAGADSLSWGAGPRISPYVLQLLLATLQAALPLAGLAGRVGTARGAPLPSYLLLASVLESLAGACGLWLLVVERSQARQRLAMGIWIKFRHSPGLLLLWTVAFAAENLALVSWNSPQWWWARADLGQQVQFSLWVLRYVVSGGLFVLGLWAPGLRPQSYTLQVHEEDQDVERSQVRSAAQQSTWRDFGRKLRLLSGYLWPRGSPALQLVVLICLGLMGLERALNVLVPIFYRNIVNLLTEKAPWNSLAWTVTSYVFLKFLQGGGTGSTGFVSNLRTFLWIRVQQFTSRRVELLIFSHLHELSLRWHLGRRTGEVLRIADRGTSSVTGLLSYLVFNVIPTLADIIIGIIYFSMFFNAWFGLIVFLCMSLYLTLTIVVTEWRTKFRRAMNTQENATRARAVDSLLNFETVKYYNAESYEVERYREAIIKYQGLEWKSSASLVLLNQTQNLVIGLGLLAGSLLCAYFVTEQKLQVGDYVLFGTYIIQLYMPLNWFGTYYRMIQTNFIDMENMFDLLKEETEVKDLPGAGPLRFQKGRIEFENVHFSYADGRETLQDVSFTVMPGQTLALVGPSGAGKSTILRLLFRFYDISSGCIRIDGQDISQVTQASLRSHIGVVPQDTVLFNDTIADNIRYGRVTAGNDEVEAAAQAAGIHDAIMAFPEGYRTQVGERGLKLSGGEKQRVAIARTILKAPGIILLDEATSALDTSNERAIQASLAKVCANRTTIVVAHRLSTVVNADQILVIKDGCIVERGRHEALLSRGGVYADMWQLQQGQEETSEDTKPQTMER

[16] = promoters of myeloid differentiation in arrested cells, primary screen, cell-based, GFP/MAC1 double positive, flow cytometry, validation set (AID 588685;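 active = differentiation response of at least 50%, scaled between solvent and reference control, from cells with both markers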;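 also: compound exposure lasts four days before antibody staining and flow analysis; 0% = DMSO wells and 100% = 5 µM fulvestrant positive control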); conditions: ER-HoxA9 marrow cells, stronger effect = higher value, normalized: vehicle 0, fulvestrant 100

COc1ccccc1C(CCN(Cc1ccccc1)C(C)=O)c1ccco1 (stereo not drawn)
inactive: percent of DMSO control GFP [1] 91.5% | GFP response vs DMSO [2] 130% | percent response of DMSO control [3] 103% | GFP response vs DMSO [4] 78.7% | GFP response, % of DMSO [5] 88% | vesicle binding response [6] 145% | inhibition [7] 8.4% | superoxide response (% of plate) [8] 122% | aptamer binding inhibition [9] 6% | response [10] -11.5% | inhibition [11] 2.58% | response [12] 0.45% | binding (% of control) [13] 102% | efflux inhibition (fraction of control) [14] 0.12 | inhibition [15] 15% | differentiation response [16] 1.64%
56.4%: double positive events [6]

COc1ccc(C(=O)NCc2cccnc2)cc1
inactive: percent of DMSO control GFP [1] 103% | GFP response vs DMSO [2] 101% | percent response of DMSO control [3] 98.6% | GFP response vs DMSO [4] 85.4% | GFP response, % of DMSO [5] 94.6% | vesicle binding response [6] 247% | inhibition [7] 11.9% | superoxide response (% of plate) [8] 105% | aptamer binding inhibition [9] 7% | response [10] 3.58% | inhibition [11] -8.5% | response [12] 1.75% | binding (% of control) [13] 101% | efflux inhibition (fraction of control) [14] -0.13 | inhibition [15] 6% | differentiation response [16] -24.8%
58.3%: double positive events [6]

CC(=O)NC(NC(=S)N1CCCCCC1)C(Cl)(Cl)Cl (stereo not drawn)
inactive: percent of DMSO control GFP [1] 102% | GFP response vs DMSO [2] 104% | percent response of DMSO control [3] 98.9% | GFP response vs DMSO [4] 95.3% | GFP response, % of DMSO [5] 99.5% | vesicle binding response [6] 126% | inhibition [7] -20.2% | superoxide response (% of plate) [8] 104% | aptamer binding inhibition [9] 0% | response [10] 2.95% | inhibition [11] -7.04% | response [12] 0.33% | binding (% of control) [13] 94.8% | efflux inhibition (fraction of control) [14] 0.05 | inhibition [15] -1% | differentiation response [16] 6.11%
64.5%: double positive events [6]

O=c1oc2c(CN3CCCCC3)c(O)ccc2c2c1CCCCC2
inactive: percent of DMSO control GFP [1] 102% | GFP response vs DMSO [2] 102% | percent response of DMSO control [3] 102% | GFP response vs DMSO [4] 107% | GFP response, % of DMSO [5] 107% | vesicle binding response [6] 136% | inhibition [7] 6.95% | superoxide response (% of plate) [8] 102% | aptamer binding inhibition [9] 1% | response [10] -8.88% | inhibition [11] -7.24% | response [12] 3.83% | binding (% of control) [13] 96.4% | efflux inhibition (fraction of control) [14] -0.16 | inhibition [15] 4% | differentiation response [16] 8.59%
59.1%: double positive events [6]

CN(Cc1c(C(=O)N(C)Cc2ccccc2)nc2ccccn12)CC1Cc2ccccc2O1 (stereo not drawn)
inactive: percent of DMSO control GFP [1] 98.4% | GFP response vs DMSO [2] 104% | percent response of DMSO control [3] 98.2% | GFP response vs DMSO [4] 89.4% | GFP response, % of DMSO [5] 93.7% | vesicle binding response [6] 2590% | inhibition [7] -11.8% | superoxide response (% of plate) [8] 105% | aptamer binding inhibition [9] 3% | response [10] 0.21% | inhibition [11] -19.1% | response [12] -0.37% | binding (% of control) [13] 98.2% | efflux inhibition (fraction of control) [14] 0.17 | inhibition [15] 14% | differentiation response [16] -2.64%
61.4%: double positive events [6]

NNC(=O)c1ccncc1
61.7%: double positive events [6]
inactive: percent of DMSO control GFP [1] 102% | GFP response vs DMSO [2] 113% | percent response of DMSO control [3] 93.9% | GFP response vs DMSO [4] 117% | GFP response, % of DMSO [5] 105% | vesicle binding response [6] 175% | inhibition [7] -14.1% | superoxide response (% of plate) [8] 90.8% | aptamer binding inhibition [9] 4% | response [10] -10.5% | inhibition [11] -2.19% | response [12] 2.56% | binding (% of control) [13] 98.4% | efflux inhibition (fraction of control) [14] -0.1 | inhibition [15] 1% | differentiation response [16] -2.4%

CCOC(=O)C(NC(=O)CCC(=O)Nc1ccc(S(N)(=O)=O)cc1)C(O)c1ccccc1 (stereo not drawn)
inactive: percent of DMSO control GFP [1] 96.5% | GFP response vs DMSO [2] 103% | percent response of DMSO control [3] 100% | GFP response vs DMSO [4] 106% | GFP response, % of DMSO [5] 101% | vesicle binding response [6] 361% | inhibition [7] 15.1% | superoxide response (% of plate) [8] 102% | aptamer binding inhibition [9] 6% | response [10] -25.5% | inhibition [11] 5.81% | response [12] -6.43% | binding (% of control) [13] 101% | efflux inhibition (fraction of control) [14] 0 | inhibition [15] 7% | differentiation response [16] -7.94%
57.6%: double positive events [6]

Cc1c(Cc2ccccc2)c(=O)oc2c(CN(C)C)c(O)c(Cl)cc12
61.8%: double positive events [6]
inactive: percent of DMSO control GFP [1] 98.2% | GFP response vs DMSO [2] 108% | percent response of DMSO control [3] 94.2% | GFP response vs DMSO [4] 92.7% | GFP response, % of DMSO [5] 98% | vesicle binding response [6] 358% | inhibition [7] 0.58% | superoxide response (% of plate) [8] 98.2% | aptamer binding inhibition [9] 3% | response [10] -3.4% | inhibition [11] 0.49% | response [12] 0.93% | binding (% of control) [13] 99.3% | efflux inhibition (fraction of control) [14] -0.39 | inhibition [15] 2% | differentiation response [16] -5.62%

CC1(C)O[C@@H]2C[C@H]3[C@@H]4C[C@H](F)C5=CC(=O)C=C[C@]5(C)[C@@]4(F)[C@@H](O)C[C@]3(C)[C@]2(C(=O)CO)O1
57.8%: double positive events [6]
inactive: percent of DMSO control GFP [1] 102% | GFP response vs DMSO [2] 102% | percent response of DMSO control [3] 105% | GFP response vs DMSO [4] 102% | GFP response, % of DMSO [5] 111% | vesicle binding response [6] 113% | inhibition [7] -5.11% | superoxide response (% of plate) [8] 103% | aptamer binding inhibition [9] 1% | response [10] 6.68% | inhibition [11] -10.8% | response [12] 0.85% | binding (% of control) [13] 104% | efflux inhibition (fraction of control) [14] -0.025 | inhibition [15] 19% | differentiation response [16] -8.96%
